# Measured values published in PubChem BioAssay (EPA / NIEHS).
# Active and inactive are the calls of the source. The calls were made as follows: active = hit-call score of the fitted dose curve at least 0.9, where 1 is the maximum; inactive = score below 0.9.
# Key:
# [1] = APR_HepG2_CellLoss_72hr: Apredica 72-hour HepG2 Assay for Cell Loss (AID 2282915); conditions: high-content imaging
# How it was run: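 HepG2 cells exposed 72 h to compound at 0.39–200 uM (10 concentrations, duplicate) in 0.5% DMSO. Fixed with 3.7% formaldehyde and Hoechst 33342-stained. Imaged at 20x; nuclear count gives cell number, fitted bidirectionally versus DMSO.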
# [2] = APR_HepG2_P-H2AX_72hr: Apredica 72-hour HepG2 Assay for H2AX Phosphorylation (AID 2282916); conditions: imaging, actives raise or lower the signal;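 also: phospho-histone H2A.x immunostain intensity per cell marking DNA damage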
# How it was run: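 Human hepatoma HepG2 cells are dosed across ten concentrations (0.39 to 200 uM, 0.5% v/v DMSO) and incubated 72 hr. Phospho-histone H2A.x is then detected by antibody staining alongside c-Jun and Hoechst, and quantified by automated fluorescence imaging.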
# [3] = APR_HepG2_MitoMembPot_72hr: Apredica 72-hour HepG2 Assay for Mitochondrial Membrane Potential (AID 2282917); conditions: imaging, actives raise or lower the signal
# How it was run: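 HepG2 cells dosed 72 hr with compound at 0.39–200 uM in duplicate, 0.5% v/v DMSO final. Mitochondria stained with 250 nM MitoTracker Red CMXRos for 30 min before formaldehyde fixation, imaged by high-content fluorescence; bidirectional fit versus DMSO.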
# [4] = APR_HepG2_MitoticArrest_72hr: Apredica 72-hour HepG2 Assay for Mitotic Arrest (AID 2282918); conditions: high-content imaging, actives raise or lower the signal
# How it was run: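 HepG2 cells treated 72 h at 0.39–200 uM, 0.5% DMSO final; formaldehyde-fixed, stained with Hoechst 33342 and phospho-histone H3 antibody, imaged by high-content fluorescence; bidirectional fit versus DMSO.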
# [5] = APR_HepG2_MicrotubuleCSK_72hr: Apredica 72-hour HepG2 Assay for Microtubule CSK Stabilty (AID 2282919); conditions: HepG2 microtubule cytoskeleton, high-content imaging, actives raise or lower the signal
# How it was run: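 HepG2, 72 hr cmpd exposure, 0.39–200 uM (10 pts, duplicate), 0.5% DMSO. 3.7% formaldehyde fix, 0.5% Triton perm, anti-alpha-tubulin/Cy5 plus Hoechst. HCS fluorescence intensity; bidirectional fit vs DMSO baseline; taxol as positive control.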
# [6] = APR_HepG2_P-H2AX_24hr: Apredica 24-hour HepG2 Assay for H2AX Phosphorylation (AID 2282920); conditions: high-content imaging, actives raise or lower the signal
# How it was run: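 HepG2 cells dosed 24 h at 0.39–200 uM (10 points, duplicate, 0.5% DMSO final). Formaldehyde-fixed and permeabilized, then immunostained for phospho-H2A.x with Hoechst. Fluorescence quantified by high-content imaging, fitted bidirectionally versus DMSO.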
# [7] = APR_HepG2_StressKinase_24hr: Apredica 24-hour HepG2 Assay for Stress Kinase (AID 2282922); conditions: HepG2 stress kinase (phospho-c-Jun) imaging, actives raise or lower the signal
# How it was run: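 Read-out: phospho-c-Jun immunofluorescence (Cy3 secondary) quantified by high-content imaging at 20x, nuclei defined by Hoechst 33342. Human HepG2 liver cells dosed 24 hr, 0.39–200 uM, DMSO 0.5% v/v; gain or loss of signal fitted relative to DMSO.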
# [8] = APR_HepG2_p53Act_72hr: Apredica 72-hour HepG2 Assay for p53 Activation (AID 2282923); conditions: high-content imaging, actives raise or lower the signal;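 also: average cellular p53 protein immunofluorescence intensity in HepG2 cells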
# How it was run: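 Imaging-based endpoint: after 72 hr compound exposure (up to 200 uM, 0.5% DMSO), fixed and permeabilized monolayers were labelled with anti-p53 antibody and imaged; signal change in either direction was fitted relative to DMSO controls.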
# [9] = APR_HepG2_MitoMass_72hr: Apredica 72-hour HepG2 Assay for Mitochondrial Mass (AID 2282924); conditions: high-content imaging, actives raise or lower the signal;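 also: MitoTracker Red CMXRos stain intensity per cell imaged as mitochondrial mass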
# How it was run: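 Read-out: MitoTracker Red fluorescence intensity from automated imaging (20x, six fields per well) in human HepG2 liver cells. Dosing ran 72 hr, 0.39–200 uM, 0.5% DMSO; bidirectional curve fitting versus DMSO baseline.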
# [10] = APR_HepG2_NuclearSize_72hr: Apredica 72-hour HepG2 Assay for Nuclear Size (AID 2282925); conditions: high-content imaging, actives raise or lower the signal
# How it was run: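 Read-out: nuclear diameter from Hoechst 33342 images (ArrayScan, 20x, six fields/well), via cell-cycle image analysis. HepG2 were dosed 0.39–200 uM for 72 hr in 0.5% DMSO. Bidirectional fit relative to DMSO.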
# [11] = ATG_CRE_CIS: Attagene CIS-FACTORIAL HepG2 Assay for human cAMP Responsive Element (CRE) binding protein 3 (AID 2282926); conditions: HepG2 CRE cis-reporter, Attagene multiplexed mRNA; actives raise or lower the signal
# How it was run: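 Induced reporter mRNA from a CRE cis element, measured in HepG2 among many multiplexed units at 24 h. Detection used RT-PCR plus capillary electrophoresis of fluorescent fragments; DMSO served as negative control.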
# [12] = biological target: CCAAT/enhancer-binding protein beta (Homo sapiens) (UniProt P17676); experiment: ATG_C_EBP_CIS: Attagene CIS-FACTORIAL HepG2 Assay for human CCAAT/Enhancer Binding Protein (C/EBP) beta (AID 2282927); conditions: HepG2 Attagene cis-factorial transcription factor reporter; actives raise or lower the signal
# Sequence of CCAAT/enhancer-binding protein beta (Homo sapiens) (P17676 whole entry, looked up): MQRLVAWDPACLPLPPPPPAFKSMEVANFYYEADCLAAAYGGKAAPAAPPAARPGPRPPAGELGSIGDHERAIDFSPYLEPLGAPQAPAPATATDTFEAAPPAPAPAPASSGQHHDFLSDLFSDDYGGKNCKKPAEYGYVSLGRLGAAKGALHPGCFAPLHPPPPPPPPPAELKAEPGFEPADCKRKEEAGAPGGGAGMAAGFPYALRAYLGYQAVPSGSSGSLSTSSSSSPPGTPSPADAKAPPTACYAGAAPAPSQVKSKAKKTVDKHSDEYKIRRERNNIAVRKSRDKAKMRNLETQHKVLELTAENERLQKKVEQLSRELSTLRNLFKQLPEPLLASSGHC
# How it was run: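 HepG2 transiently transfected with multiplexed reporter units under cis-regulatory promoters reporting endogenous C/EBPb activity. After 24 h exposure, reporter mRNA assayed by RT-PCR, fluorescent labelling, HpaI digestion and capillary electrophoresis; bidirectional fitting versus DMSO.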
# [13] = ATG_CMV_CIS: Attagene CIS-FACTORIAL HepG2 Assay for human CMV (Internal Marker) (AID 2282928); conditions: HepG2 CMV promoter reporter, transcription factor profiling; actives raise or lower the signal;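 also: endpoint acts as a background internal control marker rather than a target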
# How it was run: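 Reporter transcripts from transfected HepG2 cells are isolated after 24 h of chemical dosing, reverse-transcribed and amplified. Fragments labeled with 6-FAM are cut with HpaI and quantified by capillary electrophoresis; DMSO defines baseline.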
# [14] = ATG_DR4_LXR_CIS: Attagene CIS-FACTORIAL HepG2 Assay for human Liver X Receptor (LXR), DR4 submotif (AID 2282929); conditions: HepG2 Attagene DR4 cis-reporter, mRNA transcription; actives raise or lower the signal
# How it was run: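 Endogenous factor activity at a DR4 cis-element is read as reporter mRNA in transiently transfected HepG2 cells. Exposure lasts 24 h; transcripts are amplified, fluorescently labelled and sized by capillary electrophoresis, with DMSO as baseline.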
# [15] = biological target: Aryl hydrocarbon receptor (Homo sapiens) (UniProt P35869); experiment: ATG_Ahr_CIS: Attagene CIS-FACTORIAL HepG2 Assay for human Aryl Hydrocarbon Receptor (Ahr) (AID 2282930); conditions: HepG2 AhR cis-factorial reporter transcription; actives raise or lower the signal
# Sequence of Aryl hydrocarbon receptor (Homo sapiens) (P35869 whole entry, looked up): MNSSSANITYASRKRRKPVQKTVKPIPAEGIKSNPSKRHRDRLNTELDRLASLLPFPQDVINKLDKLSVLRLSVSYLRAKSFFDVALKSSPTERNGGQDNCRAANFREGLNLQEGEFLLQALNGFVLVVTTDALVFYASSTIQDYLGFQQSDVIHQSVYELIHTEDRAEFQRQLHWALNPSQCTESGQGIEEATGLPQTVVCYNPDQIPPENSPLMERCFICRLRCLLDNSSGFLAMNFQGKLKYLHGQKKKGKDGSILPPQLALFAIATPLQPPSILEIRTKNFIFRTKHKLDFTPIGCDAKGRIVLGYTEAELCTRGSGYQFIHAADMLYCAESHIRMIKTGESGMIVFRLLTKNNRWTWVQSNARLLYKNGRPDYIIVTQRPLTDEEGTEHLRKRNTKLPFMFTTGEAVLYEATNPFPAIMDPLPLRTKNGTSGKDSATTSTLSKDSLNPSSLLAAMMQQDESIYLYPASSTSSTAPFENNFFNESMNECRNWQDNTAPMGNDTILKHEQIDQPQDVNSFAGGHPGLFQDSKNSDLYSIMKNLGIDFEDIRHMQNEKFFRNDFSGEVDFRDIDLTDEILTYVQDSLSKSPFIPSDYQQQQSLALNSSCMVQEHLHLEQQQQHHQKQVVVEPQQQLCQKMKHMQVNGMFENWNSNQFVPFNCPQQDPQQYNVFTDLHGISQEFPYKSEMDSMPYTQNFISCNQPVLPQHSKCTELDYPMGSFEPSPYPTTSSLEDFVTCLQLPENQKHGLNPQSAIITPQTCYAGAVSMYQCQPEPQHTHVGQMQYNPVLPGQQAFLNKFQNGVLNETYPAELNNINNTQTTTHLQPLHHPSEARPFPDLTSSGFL
# How it was run: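 HepG2 cells transiently transfected with cis-element-driven multiplexed reporter units; endogenous AhR activity read as reporter mRNA 24 h after dosing, via RT-PCR, 6-FAM labelling, HpaI digestion and capillary electrophoresis. Bidirectional fit relative to DMSO.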
# [16] = ATG_AP_1_CIS: Attagene CIS-FACTORIAL HepG2 Assay for human Activator Protein 1 (AP-1) (AID 2282931); conditions: HepG2 Attagene cis-factorial AP-1 reporter mRNA; actives raise or lower the signal
# How it was run: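 Fluorescence of labelled PCR fragments separated by capillary electrophoresis gives reporter mRNA levels. HepG2 with transfected cis-regulated reporter units, 24 h exposure; DMSO serves as baseline for bidirectional curve fits.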
# [17] = ATG_AP_2_CIS: Attagene CIS-FACTORIAL HepG2 Assay for human Activator Protein 2 (AP-2) (AID 2282932); conditions: HepG2 AP-2 cis-reporter, Attagene transcription factor profiling; actives raise or lower the signal
# How it was run: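 Liver-derived HepG2 line, cis-reporter system measuring endogenous factors; 24 h dosing; reporter mRNA detected by fluorescent RT-PCR and capillary electrophoresis.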
# [18] = ATG_BRE_CIS: Attagene CIS-FACTORIAL HepG2 Assay for human Bone Morphogenetic Protein (BMP) Response Element (BRE) (AID 2282933); conditions: HepG2 BMP response element reporter, Attagene transcription factor profiling; actives raise or lower the signal
# How it was run: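 Gain- or loss-of-signal was derived by bidirectional fitting against DMSO controls. The signal came from reporter mRNA, measured by RT-PCR and capillary electrophoresis, in HepG2 cells transiently carrying multiple reporter units and dosed for 24 h.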
# [19] = biological target: Retinoic acid receptor alpha (Homo sapiens) (UniProt P10276); experiment: ATG_DR5_RAR_CIS: Attagene CIS-FACTORIAL HepG2 Assay for human Retinoic Acid Receptor Alpha (RARE), DR5 submotif (AID 2282934); conditions: HepG2 Attagene cis-factorial RARE DR5 reporter, mRNA; actives raise or lower the signal;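 as to AC50: reporter responds to endogenous RAR alpha beta and gamma in HepG2 not RARA alone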
# Sequence of Retinoic acid receptor alpha (Homo sapiens) (P10276 whole entry, looked up): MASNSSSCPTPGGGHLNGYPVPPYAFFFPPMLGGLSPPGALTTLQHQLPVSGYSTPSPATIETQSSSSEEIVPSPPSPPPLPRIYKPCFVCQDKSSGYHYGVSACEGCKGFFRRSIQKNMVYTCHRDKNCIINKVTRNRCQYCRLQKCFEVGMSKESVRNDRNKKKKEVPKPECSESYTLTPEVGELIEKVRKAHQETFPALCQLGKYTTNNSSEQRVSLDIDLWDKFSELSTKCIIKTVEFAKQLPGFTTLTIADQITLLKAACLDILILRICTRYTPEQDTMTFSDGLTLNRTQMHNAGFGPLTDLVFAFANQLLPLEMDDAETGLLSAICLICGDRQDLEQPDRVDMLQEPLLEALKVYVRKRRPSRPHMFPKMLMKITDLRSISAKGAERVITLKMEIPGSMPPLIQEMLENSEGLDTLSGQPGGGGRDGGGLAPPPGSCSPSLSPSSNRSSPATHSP
# How it was run: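 HepG2 cells transiently transfected with multiplexed reporter units; DR5 cis-element drives reporter through endogenous transcription factors. After 24 h dosing, reporter mRNA quantified by RT-PCR, fluorescent labeling, HpaI digestion and capillary electrophoresis; bidirectional fitting versus DMSO.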
# [20] = APR_HepG2_StressKinase_72hr: Apredica 72-hour HepG2 Assay for Stress Kinase (AID 2282921); conditions: HepG2 stress kinase (phospho-c-Jun) imaging, actives raise or lower the signal
# How it was run: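 After a 72 h compound treatment spanning 0.39 to 200 uM, formaldehyde-fixed cells are labelled for phosphorylated c-Jun and nuclei, imaged by automated fluorescence microscopy, and activity is fitted in both directions relative to DMSO controls.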
smiles,measurement,setting,value
CS(=O)(=O)c1ccc(C(=O)C2C(=O)CCCC2=O)c([N+](=O)[O-])c1,outcome,[1],inactive
same,outcome,[2],inactive
same,outcome,[3],inactive
same,outcome,[4],inactive
same,outcome,[5],inactive
same,outcome,[6],inactive
same,outcome,[7],inactive
same,outcome,[8],inactive
same,outcome,[9],inactive
same,outcome,[10],inactive
same,outcome,[11],inactive
same,outcome,[12],inactive
same,outcome,[13],inactive
same,outcome,[14],inactive
same,outcome,[15],inactive
same,outcome,[16],inactive
same,outcome,[17],inactive
same,outcome,[18],inactive
CC1(C)CCC(=Cc2ccc(Cl)cc2)C1(O)Cn1cncn1 (centres undefined),outcome,[1],inactive
same,outcome,[2],inactive
same,outcome,[3],inactive
same,outcome,[4],inactive
same,outcome,[5],inactive
same,outcome,[6],inactive
same,outcome,[7],inactive
same,outcome,[8],inactive
same,outcome,[10],inactive
same,outcome,[11],inactive
same,outcome,[12],inactive
same,outcome,[13],inactive
same,outcome,[14],inactive
same,outcome,[15],inactive
same,outcome,[16],inactive
same,outcome,[17],inactive
same,outcome,[18],inactive
same,AC50,[19],18.8 µM (active)
CCOc1nc(C(Cl)(Cl)Cl)ns1,outcome,[1],inactive
same,outcome,[2],inactive
same,outcome,[3],inactive
same,outcome,[4],inactive
same,outcome,[5],inactive
same,outcome,[6],inactive
same,outcome,[20],inactive
same,outcome,[7],inactive
same,outcome,[8],inactive
same,outcome,[10],inactive
same,AC50,[11],20.8 µM (active)
same,outcome,[12],inactive
same,outcome,[13],inactive
same,outcome,[14],inactive
same,outcome,[15],inactive
same,outcome,[16],inactive
same,outcome,[17],inactive
same,AC50,[18],24.6 µM (active)
same,outcome,[19],inactive
CCOc1nc(F)cc2nc(S(=O)(=O)Nc3c(Cl)cccc3Cl)nn12,outcome,[1],inactive
same,outcome,[2],inactive
same,outcome,[3],inactive
same,outcome,[4],inactive
same,outcome,[5],inactive
same,outcome,[6],inactive
same,outcome,[7],inactive
same,outcome,[8],inactive
same,outcome,[10],inactive
same,outcome,[11],inactive
same,outcome,[12],inactive
same,outcome,[13],inactive
same,outcome,[14],inactive
same,outcome,[15],inactive
same,outcome,[16],inactive
same,outcome,[17],inactive
same,outcome,[18],inactive
COCC(=O)N(c1c(C)cccc1C)C(C)C(=O)OC (centres undefined),outcome,[1],inactive
same,outcome,[2],inactive
same,outcome,[3],inactive
same,outcome,[4],inactive
same,outcome,[5],inactive
same,outcome,[6],inactive
same,outcome,[7],inactive
same,outcome,[8],inactive
same,outcome,[10],inactive
same,outcome,[11],inactive
same,outcome,[12],inactive
same,outcome,[13],inactive
same,outcome,[14],inactive
same,AC50,[15],81.7 µM (active)
same,outcome,[16],inactive
same,outcome,[17],inactive
same,AC50,[18],50 µM (active)
same,outcome,[19],inactive
CC1(C)C(C(=O)OC(C#N)c2cccc(Oc3ccccc3)c2)C1(C)C (centres undefined),AC50,[1],70.3 µM (active)
same,outcome,[2],inactive
same,outcome,[3],inactive
same,outcome,[4],inactive
same,AC50,[5],100 µM (active)
same,outcome,[6],inactive
same,outcome,[7],inactive
same,outcome,[8],inactive
same,outcome,[9],inactive
same,outcome,[10],inactive
same,outcome,[11],inactive
same,outcome,[12],inactive
same,outcome,[13],inactive
same,AC50,[14],14.3 µM (active)
same,outcome,[15],inactive
same,outcome,[16],inactive
same,outcome,[17],inactive
same,outcome,[18],inactive
same,AC50,[19],3.62 µM (active)
COP(=O)(OC)O/C(C)=C/C(=O)N(C)C,outcome,[1],inactive
same,outcome,[2],inactive
same,outcome,[3],inactive
same,outcome,[4],inactive
same,outcome,[5],inactive
same,outcome,[6],inactive
same,outcome,[20],inactive
same,outcome,[7],inactive
same,outcome,[8],inactive
same,outcome,[9],inactive
same,outcome,[10],inactive
same,outcome,[11],inactive
same,outcome,[12],inactive
same,outcome,[13],inactive
same,outcome,[14],inactive
same,outcome,[15],inactive
same,outcome,[16],inactive
same,outcome,[17],inactive
same,outcome,[18],inactive
same,outcome,[19],inactive
